Test [1] can be described thus: qHTS of pediatric cancer cell lines to identify multiple opportunities for drug repurposing: Confirmatory screen for BT-12 cells (AID 1347112). Also: nearly all actives have a fitted effect of over 55% in size. The method, boiled down:
(§1)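 Cells (500-1,000/well) in growth media were settled 5 h at 37 degrees C, then given compounds for 48 h. Viability was read as CellTiter-Glo luminescence. Primary runs used MIPE at 11 points (0.78 nM-46 µM) and NPC at 8 points (0.59 nM-46 µM); follow-ups used 11 points.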

A short description of test [2]: qHTS of pediatric cancer cell lines to identify multiple opportunities for drug repurposing: Confirmatory screen for LAN-5 cells (AID 1347113). Also: nearly all actives have a fitted effect of over 65% in size. The method, boiled down: as §1
Test [3] is described as follows: qHTS of pediatric cancer cell lines to identify multiple opportunities for drug repurposing: Confirmatory screen for DAOY cells (AID 1347114). Also: nearly all actives have a fitted effect of over 65% in size. The method in brief:
(§2)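 Viability measured as metabolically active cells via CellTiter-Glo luminescence following 48 hours of compound exposure, 11-point dilutions in confirmatory testing. 500-1,000 cells/well plated 5 hours before dosing; controls were DMSO and 2.3 µM bortezomib.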

Test [4] can be described thus: qHTS of pediatric cancer cell lines to identify multiple opportunities for drug repurposing: Confirmatory screen for SJ-GBM2 cells (AID 1347116). Also: nearly all actives have a fitted effect of over 60% in size. The method in brief:
as §2
Background: In qHTS, concentration-response curves come from the screen itself.

The nature of test [5]: qHTS of pediatric cancer cell lines to identify multiple opportunities for drug repurposing: Confirmatory screen for BT-37 cells (AID 1347117). Also: nearly all actives have a fitted effect of over 55% in size. To be noted: BT-37 pediatric cancer cells, viability; activity change, negative = cytotoxic: at 45.9 µM (top of the series). The method in brief: as §1
Test [6] in a line: qHTS of pediatric cancer cell lines to identify multiple opportunities for drug repurposing: Confirmatory screen for TC32 cells (AID 1347118).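 Also: cells exposed to compound for 48 h before the read; nearly all actives have a fitted effect of over 65% in size.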 The method in brief:
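Luminescent CellTiter-Glo read-out of metabolically active TC32 cells after 48 h compound exposure. Primary: MIPE 11-point, 0.78 nM–46 µM; NPC 8-point, 0.59 nM–46 µM. Confirmatory: 11-point dilutions.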

Test [7] in a line: qHTS of pediatric cancer cell lines to identify multiple opportunities for drug repurposing: Confirmatory screen for MG 63 (6-TG R) cells (AID 1347119). Also: nearly all actives have a fitted effect of over 55% in size. The method, boiled down: as §1
The nature of test [8]: qHTS of pediatric cancer cell lines to identify multiple opportunities for drug repurposing: Confirmatory screen for control Hh wild type fibroblast cells (AID 1347121). Also: nearly all actives have a fitted effect of over 70% in size. The method, boiled down:
as §1

The nature of test [9]: qHTS of pediatric cancer cell lines to identify multiple opportunities for drug repurposing: Confirmatory screen for U-2 OS cells (AID 1347122). Also: nearly all actives have a fitted effect of over 65% in size. The method, boiled down: as §1
A short description of test [10]: qHTS of pediatric cancer cell lines to identify multiple opportunities for drug repurposing: Confirmatory screen for Rh41 cells (AID 1347123). Also: nearly all actives have a fitted effect of over 60% in size. The method in brief: as §1
Test [11] is described as follows: qHTS of pediatric cancer cell lines to identify multiple opportunities for drug repurposing: Confirmatory screen for RD cells (AID 1347124). The method, boiled down:
as §1

A short description of test [12]: qHTS of pediatric cancer cell lines to identify multiple opportunities for drug repurposing: Confirmatory screen for Rh18 cells (AID 1347125). Also: nearly all actives have a fitted effect of over 55% in size. The method in brief:
as §1

The nature of test [13]: qHTS of pediatric cancer cell lines to identify multiple opportunities for drug repurposing: Confirmatory screen for NB-EBc1 cells (AID 1347115).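 Also: cells exposed to compound for 48 h before the viability read; nearly all actives have a fitted effect of over 45% in size.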 The method in brief: as §1
The nature of test [14]: qHTS of pediatric cancer cell lines to identify multiple opportunities for drug repurposing: Confirmatory screen for Saos-2 cells (AID 1347127). Also: nearly all actives have a fitted effect of over 60% in size. The method, boiled down: as §1
Test [15] can be described thus: qHTS of pediatric cancer cell lines to identify multiple opportunities for drug repurposing: Confirmatory screen for OHS-50 cells (AID 1347128). The method in brief: as §1
Test [16] can be described thus: qHTS of pediatric cancer cell lines to identify multiple opportunities for drug repurposing: Confirmatory screen for Rh30 cells (AID 1347126). Also: nearly all actives have a fitted effect of over 55% in size. The method in brief: as §1
Test [17] can be described thus: qHTS of pediatric cancer cell lines to identify multiple opportunities for drug repurposing: Confirmatory screen for SK-N-SH cells (AID 1347129).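 Also: cells exposed to compound for 48 h before viability read; nearly all actives have a fitted effect of over 60% in size.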 The method in brief:
as §1

Inconclusive results are not listed. Active and inactive are the calls of the source. Calls follow the shape of the dose curve; as a rule, active = well fitted curve in the direction sought with a large enough effect; inconclusive = small, poorly fitted or top-dose-only effect, or another doubt; inactive = no such curve, though single readings can be large; an effect the other way counts as inactive or inconclusive.
Potency is read from the fitted curve at half-maximal effect.

As for `COC[C@H](NC(=O)c1cnc(C)s1)C(=O)N[C@@H](COC)C(=O)N[C@@H](Cc1ccccc1)C(=O)[C@@]1(C)CO1`, the Potency in [1] is 0.414 µM (active); in test [2], 0.329 µM (active); in [3] it was 0.104 µM (active); in [4], 0.131 µM (active); in test [5], 0.165 µM (active); in [6] it was 0.165 µM (active). For the same molecule, the Potency in [7] was 0.0928 µM (active); in test [9], 0.329 µM (active); in [10] it was 0.0465 µM (active); in [11], 0.0827 µM (active); in test [12], 0.208 µM (active). The Potency entry in [8] is “inactive”.

`CC(C)(N)c1ccc(-c2nc3ccccc3nc2-c2ccccc2)cc1`: the Potency in test [1] was 0.928 µM (active); in test [2], 0.465 µM (active); in test [5] it was 18.5 µM (active); in test [6], 1.47 µM (active); in [12], 1.65 µM (active); in test [14], 0.737 µM (active). For the same molecule, in test [15], the Potency was 0.369 µM (active). The Potency entry in test [3], in test [13], in test [9] and in test [11] was “inactive” throughout.

Regarding `Cc1ccc([N+](=O)[O-])cc1S(=O)(=O)N(C)N=Cc1cnc2ccc(Br)cn12`, the Potency is 0.827 µM (active) in [1]; 0.522 µM (active) in [2]; 0.329 µM (active) in test [3]; 0.293 µM (active) in test [13]; 0.465 µM (active) in [4]; 0.329 µM (active) in [5]. For the same molecule, the Potency was 0.293 µM (active) in test [6]; 7.37 µM (active) in test [9]; 0.329 µM (active) in test [10]; 4.65 µM (active) in test [11]; 1.31 µM (active) in [12]; 4.65 µM (active) in test [16]. The results for the Potency in test [14], in test [15] and in test [17] were 2.33 µM (active), 0.465 µM (active) and 0.235 µM (active), respectively.

`O=S(=O)(O)CCSSCCS(=O)(=O)O`: the Potency entry in [1], in test [2], in [3], in [13], in test [4] and in test [5] was “inactive” in each case. Further, the Potency entry in test [6], in [7], in test [8], in [9], in test [10] and in test [11] was “inactive” each time. Further, the Potency entry in test [12], in test [14], in test [15] and in test [17] was “inactive” throughout.

As for `CC(C)C[C@H](NC(=O)[C@@H](NC(=O)c1cccc(-c2ccccc2)n1)[C@@H](C)O)B(O)O`, the Potency in test [1] was 0.0827 µM (active); in [2], 0.0369 µM (active); in test [3] it was 0.0369 µM (active); in test [4], 0.0465 µM (active); in test [5], 0.0737 µM (active); in [6], 0.0585 µM (active). The Potency in test [7] was 0.0165 µM (active); in [8], 20.8 µM (active); in test [9], 0.0369 µM (active); in test [10], 0.0737 µM (active); in test [11] it was 0.0522 µM (active); in test [12], 0.0827 µM (active). The Potency in test [16] was 3.29 µM (active); in test [14] it was 0.414 µM (active); in test [15], 0.131 µM (active); in test [17], 0.059 µM (active).

As for `CC1(C)O[C@@H]2C[C@H]3[C@@H]4CCC5=CC(=O)C=C[C@]5(C)[C@@H]4[C@@H](O)C[C@]3(C)[C@]2(C(=O)CO)O1`, the Potency entry in test [1], in test [2], in test [3], in test [13], in [4] and in [5] was “inactive” each time. Besides, the Potency result in test [6], in [7], in test [8], in [9], in test [10] and in test [11] was “inactive” each time. The Potency entry in test [12], in [14], in test [15] and in test [17] was “inactive” throughout.

Regarding `CC(C=CC(=O)NO)=C[C@@H](C)C(=O)c1ccc(N(C)C)cc1`, the Potency in test [1] was 2.93 µM (active); in test [2], 0.414 µM (active); in test [3], 2.33 µM (active); in test [13] it was 0.585 µM (active); in test [4] it was 2.08 µM (active); in test [5], 0.827 µM (active). In addition, the Potency was 0.414 µM (active) in test [6]; 1.17 µM (active) in [7]; 6.57 µM (active) in test [8]; 0.657 µM (active) in test [9]; 1.47 µM (active) in test [10]; 1.31 µM (active) in test [11]. In addition, the Potency in [12] is 0.928 µM (active); in [14], 1.85 µM (active); in test [15], 1.47 µM (active); in test [17], 2.96 µM (active).

Consider `C[C@H](NCc1ccc2c(c1)nc(NC(=O)c1ccc(-c3cn[nH]c3)s1)n2CCc1ccccc1)C(C)(C)C`, for which the Potency was 2.93 µM (active) in [1]; 1.65 µM (active) in [2]; 2.93 µM (active) in [3]; 0.928 µM (active) in test [4]; 0.928 µM (active) in test [5]; 0.928 µM (active) in [6]. In addition, the Potency was 2.33 µM (active) in [7]; 10.4 µM (active) in [8]; 1.17 µM (active) in test [9]; 0.928 µM (active) in [10]; 1.17 µM (active) in test [11]; 3.29 µM (active) in test [12]. Besides, the Potency in test [16] is 4.14 µM (active); in [14], 1.47 µM (active); in test [15], 1.47 µM (active); in test [17], 0.833 µM (active).

As to `CNC(=O)c1ccc(Nc2cc(Nc3ccccc3S(=O)(=O)C(C)C)c3cc[nH]c3n2)nc1`, the Potency in [1] was 13.1 µM (active); in test [2] it was 2.93 µM (active); in test [3], 5.85 µM (active); in test [13], 5.85 µM (active); in [4] it was 10.4 µM (active); in test [5], 6.57 µM (active). Also, the Potency was 1.85 µM (active) in [6]; 1.04 µM (active) in test [7]; 13.1 µM (active) in test [8]; 5.85 µM (active) in [10]; 9.27 µM (active) in test [11]; 18.5 µM (active) in test [12]. The Potency in [14] is 5.85 µM (active); in [15], 8.27 µM (active); in test [17] it was 5.9 µM (active).

(Values after PubChem BioAssay (NCATS).)
